# Measured values taken from PubChem BioAssay AID2708 (National Center for Advancing Translational Sciences (NCATS), 2010).
# Some of the results follow. Records with an inconclusive call do not appear. Activity calls are given as the source filed them. Calls follow the shape of the dose curve; as a rule, active = well fitted inhibition curve with a large enough effect; inconclusive = small, poorly fitted or top-dose-only effect; inactive = no such curve, though single readings can be large or run the other way.
# Molecular target: ATP-dependent DNA helicase Q1 (Homo sapiens) (UniProt P46063)
# Test: Confirmation qHTS Assay for Inhibitors of RecQ-Like Dna Helicase 1 (RECQ1); also: nearly all actives have a fitted effect of over 45% in size
# Conditions: RECQ1 helicase DNA unwinding, fluorescence
# From the text: Survival of cells and the faithful propagation of the genome depend on elaborate mechanisms of detecting and repairing DNA damage. Treatment of advanced cancer relies on radiation therapy or chemotherapy, which kill cancer cells by causing extensive DNA damage. It is often found, that cancer cells develop resistance to therapy through enhanced activity of DNA repair functions; this has led to an increased interest in developing drugs that interfere with DNA repair, which could sensitize cancer cells to conventional therapy.
# This validation qHTS assay pertains to human RECQ1, which is important in resolving abnormal DNA structures formed during replication or homologous recombination. Shutting down the expression of RECQ1 leads to chromosomal instability and higher radiation sensitivity in cultured cells.
# The validation assay was a fluorescence quenching based kinetic qHTS for RECQ1 Helicase DNA unwinding. The activity was measured as ATP-dependent separation of a 20-bp DNA duplex extended by 30-nt single-stranded tails (forked duplex). The forked DNA substrate was tagged with rhodamine fluorophore (carboxytetramethyl rhodamine, TAMRA) and BHQ-2 (Black Hole Quencher 2) dark quencher. Strand separation results in an increase in the fluorescence of TAMRA (excitation 525 nm, emission 598 nm). […]
# Potency is read from the fitted curve at half-maximal effect.
# Sequence of ATP-dependent DNA helicase Q1 (Homo sapiens) (P46063 whole entry, looked up): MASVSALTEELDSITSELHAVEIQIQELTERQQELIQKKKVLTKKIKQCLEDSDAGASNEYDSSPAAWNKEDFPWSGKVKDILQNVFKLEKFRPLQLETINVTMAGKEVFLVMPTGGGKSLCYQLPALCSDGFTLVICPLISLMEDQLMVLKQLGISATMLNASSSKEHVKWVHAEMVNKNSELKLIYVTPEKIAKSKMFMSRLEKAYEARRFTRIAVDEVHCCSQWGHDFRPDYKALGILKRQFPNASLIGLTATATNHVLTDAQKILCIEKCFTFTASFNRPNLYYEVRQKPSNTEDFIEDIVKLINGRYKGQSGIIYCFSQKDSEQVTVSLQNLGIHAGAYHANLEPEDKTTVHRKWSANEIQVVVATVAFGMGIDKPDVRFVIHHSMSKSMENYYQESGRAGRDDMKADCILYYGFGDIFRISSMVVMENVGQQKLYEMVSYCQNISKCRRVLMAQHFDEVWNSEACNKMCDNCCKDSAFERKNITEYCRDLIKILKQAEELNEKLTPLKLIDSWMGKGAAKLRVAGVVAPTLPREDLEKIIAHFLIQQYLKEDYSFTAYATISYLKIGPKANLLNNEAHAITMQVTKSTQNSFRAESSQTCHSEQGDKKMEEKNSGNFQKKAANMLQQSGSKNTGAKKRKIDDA
structure (smiles),measurement,value
O=C(O)c1cc[c]([Sb](=[O])([OH])[OH])cc1[N+](=O)[O-],Potency,913 nM (active)
